Bioassay records (PubChem)
Sampled rows, rich in hits. Any-hit rate of the full collection: about 1.3%.
TcdB GH inh: inhibitors of Clostridioides difficile toxin B glycohydrolase; P18177; TcdB glycohydrolase enzymatic assay, plate reader; inhibition, % at 9.99 µM; 350,000 compounds, 0.24% hits; in the data active means inhibition above about 10%
Sa ugtP lethal: compounds lethal to S. aureus RN4220 ugtP deletion mutant; OD600 growth, 16 h; growth inhibition, % (no concentration beside the values); 330,000 compounds, 0.54% hits; AID 1259309; in the data active means growth inhibition above about 68%;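 further: plate controls were untreated wells for no effect and antibiotic for full effect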
RN4220 kill: kills Staphylococcus aureus RN4220 | S. aureus RN4220 growth, OD600, 16 h | inhibition, % (no concentration beside the values) | 330,000 compounds, 0.33% hits; in the data active means inhibition above about 85%;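 further: plate controls were untreated cells for no effect and reference antibiotic for full effect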
MazF activator: activators of E. coli MazEF toxin-antitoxin RNase | FAM/BHQ RNA-DNA oligo cleavage fluorescence, 5 h | activation, % at 20 µM | AID 504720 | P0AE70 | 350,000 compounds, 0.32% hits; in the data active means activation above about 50%
Mtb hypoxia inh: Mtb hypoxia fluorescent reporter inhibition; M. tuberculosis hypoxia-regulated fluorescent reporter, fluorescence; fluorescence inhibition, % (concentration not given with the values); 300,000 compounds, 0.1% hits; in the data active means fluorescence inhibition mostly above about 23%, no sharp cut-off; inactive means mostly below about 17%
PfHsp40 rescue: compounds rescuing yeast from Plasmodium falciparum HSP40 toxicity | 340,000 compounds, 0.68% hits | growth rescue, % at 12.5 µM | AID 504582 | S. cerevisiae expressing PfHsp40, growth rescue, ATP luminescence; in the data active means growth rescue above about 28%, passing the limit was not always enough;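 further: yeast W303a lacking pdr1 and pdr3 grown in galactose medium; growth measured after three days at 30 °C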
An asterisk follows results filed as active; ? = inconclusive; . = not tested or not shown.

SMILES | TcdB GH inh | Sa ugtP lethal | RN4220 kill | MazF activator | Mtb hypoxia inh | PfHsp40 rescue
COCC(=O)Oc1c(S(=O)(=O)c2ccc(C)cc2)c(C)nn1-c1ccccc1 | . | 14 | 7 | -3 | . | 157*
O=C(NNc1ccc(-c2csnn2)cc1)c1ccccc1C(F)(F)F | 12* | 15 | 6 | -1 | 15 | 1
C[C@@H]1CCCCO[C@@H](CN(C)C(=O)Nc2cccc3ccccc23)[C@@H](C)CN([C@H](C)CO)C(=O)c2cc(NS(=O)(=O)c3cccs3)ccc2O1 | -5 | . | . | . | . | .
C/C(=N\NS(=O)(=O)c1ccc([N+](=O)[O-])cc1)c1c[nH]c2ccccc12 | -1 | . | . | 52* | . | -2
C=CCn1c(-c2cccc3ccccc23)n[nH]c1=S | . | 1 | 8 | 10 | 11 | 1
CCCNC(=O)N1CC2(C1)[C@H](c1ccccc1)[C@H](CO)N2C(=O)C1CCCC1 | 1 | . | . | . | . | .
O=C(CN1CCN(Cc2ccccc2)CC1)NCc1ccc(Cl)cc1 | 0 | 11 | 5 | 8 | 7 | 0
CCCCC(c1nnnn1Cc1ccco1)N1CCN(c2nc3ccccc3s2)CC1 (configuration not stated) | . | 0 | 5 | 1 | . | 27*
O=[N+]([O-])c1ccc(O)c(/C=N/Nc2ccccn2)c1 | -1 | . | . | 2 | . | 308*
Cc1sc2cc3c(c(C(=O)c4ccccc4)[n+]2c1C)-c1cccc2cccc-3c12 | 1 | 100* | 100* | 16 | . | .
O=C1C(=O)N(CCCN2CCOCC2)C(c2ccc(F)cc2)/C1=C(/O)c1ccccc1 (configuration not stated) | 0 | -3 | 2 | -3 | -4 | 63*
Cc1c(CC(=O)O)c(=O)oc2c(C)c3occ(-c4ccc(Br)cc4)c3cc12 | 1 | . | . | -36 | . | 1
COc1c(N2CCNC(C)C2)c(F)cc2c(=O)c(C(=O)O)cn(C3CC3)c12 (configuration not stated) | . | 100* | 100* | . | . | .
O=C([C@H]1[C@H](CO)[C@H]2Cn3c(ccc(/C=C/c4ccccc4)c3=O)[C@H]2N1CC1CC1)N1CCOCC1 | 1 | . | . | . | . | .
O=C1c2ccccc2NC(c2ccc(-c3cccc([N+](=O)[O-])c3)o2)N1O (configuration not stated) | 0 | -25 | -7 | 2 | -11 | 233*
O=C(C[C@@H]1CC[C@@H]2[C@H](COC[C@@H](O)CN2Cc2cccc(-c3ccncc3)c2)O1)N1CCOCC1 | -1 | . | . | . | . | .
NC(=O)c1ccsc1NC(=O)c1ccc([N+](=O)[O-])o1 | 0 | 100* | 100* | 7 | . | 1
O=C(c1ccccc1)N1CC2(C1)[C@H](c1ccccc1)[C@@H](CO)N2Cc1cccnc1 | 0 | . | . | . | . | .
COc1cc(/C=N/NC(=O)c2nnn(-c3nonc3N)c2C(C)C)ccc1O | 13* | . | . | 7 | . | 0
COc1c(C(CC(C)C)OC(C)=O)ccc2c1C(=O)OCc1cc(C)cc(O)c1O2 (configuration not stated) | -3 | -3 | 9 | 0 | . | 161*
Cc1onc(-c2c(F)cccc2Cl)c1C(=O)Nc1nnc(C(F)(F)F)s1 | 16* | 52 | 63 | -17 | 6 | -2
Cc1ccc(CNC(=O)c2ccc(Cn3nc(C)c(Cl)c3C)o2)cc1 | . | -17 | -1 | -5 | 4 | 154*
O=C(C[C@H]1C=C[C@H](NS(=O)(=O)c2ccc(F)cc2)[C@H](CO)O1)N1CCC(Cc2ccccc2)CC1 | -1 | . | . | . | . | .
Cc1cc2c(cc1S(=O)(=O)Nc1ccc(OC(F)(F)F)cc1)OCC(=O)N2 | 2 | 92* | -8 | 12 | 13 | 0
COc1ccc(Cl)cc1NC(=S)NC1CCCC1 | 15* | -3 | 3 | 1 | -9 | -2
SMILES | TcdB GH inh | Sa ugtP lethal | RN4220 kill | MazF activator | Mtb hypoxia inh | PfHsp40 rescue
Cc1ccc(C(=O)NCc2ccco2)cc1[N+](=O)[O-] | . | 5 | 2 | 3 | . | 0
CNC[C@@H]1Oc2c(NS(=O)(=O)c3ccc(F)cc3)cccc2C(=O)N([C@H](C)CO)C[C@H]1C | -10 | . | . | . | . | .
O=C(O)c1ccc(N/N=C/C=C/c2ccccc2)cc1 | -1 | . | . | 4 | . | 458*
CCOc1ccccc1-n1c(C)nc2cc(C(=O)O)ccc21 | 20* | 3 | 10 | -2 | -1 | -2
CCCCNc1c(-c2ccc(SC(C)CC)cc2)nc2ccccn12 (configuration not stated) | 0 | . | . | -2 | . | 209*
COc1ccc2nc(SC)c(C#N)cc2c1 | 0 | 5 | 6 | -7 | 8 | 0
CCC(Sc1nc2ncccc2[nH]1)C(=O)NC1CCC(C)CC1 (configuration not stated) | 0 | -7 | -10 | 138* | 10 | 0
O=c1[nH]nc(Cc2ccc3ccccc3n2)c2ccccc12 | . | -1 | 8 | 74* | 12 | -1
COc1ccc(C=CC(=O)c2ccc([N+](=O)[O-])o2)cc1 | . | 93* | 18 | . | . | .
Cc1ccc(S(=O)(=O)NNC(=O)c2cccnc2)cc1 | -2 | 5 | 3 | 22 | 0 | -1
CCOCC(=O)Nc1cc([N+](=O)[O-])ccc1C | . | 6 | 3 | -18 | 16 | -1
Oc1c(Cl)cccc1Cc1cc(Cl)cc(Cl)c1O | 0 | 100* | 100* | 0 | 12 | 406*
COc1ccc(NS(=O)(=O)c2ccc(NC(=O)c3ccc(CN4CCOCC4)cc3)cc2)cc1 | 0 | 1 | -4 | -5 | 1 | 50*
Cc1nc2c(-c3ccc(Cl)cc3)c(C)[nH]n2c(=O)c1Cc1ccccc1 | 0 | 100* | 100* | -19 | 6 | .
O=C(NN=Cc1cc2ccccc2nc1Cl)c1ccncc1 | . | 1 | 3 | . | 16 | .
NC1=C(Br)C(=O)c2ccccc2C1=O | -1 | 95* | 77 | 11 | 16 | 8
CC(=NNC(=S)N(Cc1ccccn1)Cc1ccccn1)c1cnccn1 | -2 | . | . | 0 | . | 113*
O=C1NC(=O)/C(=C/c2cccc3ccccc23)S1 | 1 | 15 | 32 | -5 | 5 | 11
OC[C@@H]1[C@H](c2ccc(-c3ccc(F)cc3)cc2)[C@@H]2CN(CCC(F)(F)F)CCCCN12 | 0 | . | . | . | . | .
COc1ccccc1-c1sc2ccccc2c1-c1ccc(O)cc1 | -1 | 93* | -22 | -20 | 2 | ?
CC(=NNC(=O)c1nnn(-c2nonc2N)c1-c1ccccc1)c1ccc2c(c1)OCO2 | . | 7 | 6 | . | -17 | .
NC(=S)NN=Cc1ccccc1OCCSc1ccc(Cl)cc1 | . | 25 | 36 | . | 9 | .
Cc1noc(C)c1NC(=O)N(C)C[C@H]1Oc2ccc(NS(=O)(=O)c3ccc(F)cc3)cc2CC(=O)N([C@H](C)CO)C[C@H]1C | 0 | . | . | . | . | .
O=C(C[C@H]1CC[C@@H]2[C@H](COC[C@@H](O)CN2C(=O)Nc2ccc(Cl)c(Cl)c2)O1)NCc1ccncc1 | 18* | . | . | . | . | .
CS(=O)(=O)N(CC(=O)O)Cc1cccc(CN(CC(=O)O)S(C)(=O)=O)c1 | 1 | 3 | 8 | -8 | 7 | 0
